Values without a mark were called inactive. The rule behind the calls is not given here. Where a SMILES comes first, the peptide text is derived from it. The star is where a group is joined. Boc = CC(C)(C)OC(=O)*

Chain of Pantothenate synthetase (Mycobacterium tuberculosis (strain ATCC 25618 / H37Rv)) (P9WIL5 whole entry, looked up): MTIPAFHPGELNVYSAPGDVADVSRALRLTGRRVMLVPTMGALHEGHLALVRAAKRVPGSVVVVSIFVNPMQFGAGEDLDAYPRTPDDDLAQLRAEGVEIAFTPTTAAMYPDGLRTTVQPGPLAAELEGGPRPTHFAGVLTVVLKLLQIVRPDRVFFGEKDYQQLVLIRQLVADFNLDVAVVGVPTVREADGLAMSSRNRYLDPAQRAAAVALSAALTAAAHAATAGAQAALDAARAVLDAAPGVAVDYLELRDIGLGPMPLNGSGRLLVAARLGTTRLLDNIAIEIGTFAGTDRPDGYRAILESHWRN

The test addresses Pantothenate synthetase (Mycobacterium tuberculosis (strain ATCC 25618 / H37Rv)) (UniProt P9WIL5). Nature of the test: Recombinant Mtb pantothenate synthetase (PanC) inhibitors, coupled enzyme, confirmatory (AID 375).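 Note: 0% = full reaction with vehicle and 100% = no enzyme background.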 Particulars: coupled enzyme assay; at 10 µM, stronger effect = higher value.
By inhibition is commonly meant the share of the control response that was lost under treatment. Consider `O=C(Nc1ccccc1C(=O)O)c1cccc(NC(=O)c2ccc(Br)o2)c1`, for which the inhibition was 0%.
In the case of `O=c1c2c3c(sc2n2cnnc2n1CCc1ccccc1)CCCC3` it was 5%; in that of `CN(C)c1ccc(CNn2cnnc2)cc1`, 2%.
`CSCCC(NC(=O)OC(C)(C)C)C(=O)NC(CC(C)C)C(N)=O` (stereo not drawn) (Boc-Met-Leu-NH2; configuration not given here): the inhibition was 0%.
Take `O=C(O)CCc1ccc(-c2cccs2)n1NC(=O)c1ccco1`: the inhibition is 0%.
With `CC(=O)O[C@]1(C(C)=O)CC[C@H]2[C@@H]3C=C(C)C4=CC(=O)CC[C@]4(C)[C@H]3CC[C@@]21C`, the inhibition was 0%.
In the case of `CCOC(=O)c1ccc(NS(=O)C23CC4CC(CC(C4)C2)C3)cc1` (stereo not given) it was 8%; in that of `Cc1ccc(S(=O)(=O)NCCOC(=O)Nc2sc(=S)n(C)c2C)cc1`, 0%.
With `CSc1nc(N)nc(SCCS(=O)(=O)c2ccc(Cl)cc2)c1C#N`, the inhibition is 0%.
Take `O=C(NCc1nnc(SCC(=O)N2CCCCCC2)o1)c1ccco1`: the inhibition is 8%.
Consider `COc1ccccc1CNC(=O)C1CCCN(S(=O)(=O)c2cccc3cccnc23)C1` (stereo not given), for which the inhibition was 1%.
`CN(C)C(=O)CSc1nnc([C@H](Cc2c[nH]c3ccccc23)NC(=O)OC(C)(C)C)o1`: the inhibition is 13%.
With `CC(C)(C)NC(=O)C(Cc1ccccc1)NS(=O)(=O)c1cccc2nsnc12` (stereo not given), the inhibition was 0%.
In the case of `CCCn1cnc2c(cnn2-c2ccc(F)cc2)c1=O` it was 4%.
Take `COc1ccc(C(=O)Oc2c(CN3CCOCC3)cc(Cl)c3cccnc23)cc1OC`: the inhibition was 0%.
Take `COc1ccc(Cn2c(CCCO)nc3ccccc32)cc1OC`: the inhibition is 0%.
For the molecule `Cc1cccc(N(CC(=O)Nc2ccc(CC#N)cc2)S(C)(=O)=O)c1`, the inhibition is 2%.
Turning to `COc1ccc2cc([C@H](C)C(=O)O)ccc2c1`, the inhibition is 0%.
In the case of `O=C(CC(SCCO)c1ccc2c(c1)OCO2)c1ccco1` (stereo not given) it was 0%; in that of `Cc1cc(C(=O)Nc2cccnc2)no1`, 0%.
For `Cc1c(NC(=O)c2nn(C)c(=O)c3ccccc23)c(=O)n(-c2ccccc2)n1C` the value was 0%.
With `CCOCC(=O)Nc1sc2c(c1C(=O)OCC)CCCC2`, the inhibition is 0%.
For `CCOC(=O)c1ccc(NC(=O)Nc2ccn(C)n2)cc1` the value was 0%; for `Cc1cc(C)cc(N(CC(=O)NC2CCC(C)CC2)S(=O)(=O)c2c(C)noc2C)c1` (stereo not given), 0%.
In the case of `COc1cccc(Oc2cnc(N)nc2-c2ccc(OC)cc2O)c1` it was 2%.
For `O=C(c1ccc(F)cc1)C1CCN(CCn2c(=O)[nH]c3ccccc3c2=O)CC1` the value was 0%; for `CCCCNC(=O)CN(C1CCCCC1)S(C)(=O)=O`, 8%; for `CCc1nnc2sc(-c3cc(-c4ccccc4)nc4ccccc34)nn12`, 3%.
As to `COc1ccc(C(c2nnnn2C2CCCC2)N2CCC(C)CC2)c(OC)c1` (stereo not given), the inhibition is 3%.
For the molecule `CC1CN(C(=O)CSc2nnc(-c3ccncc3)n2-c2ccccc2)CC(C)O1` (stereo not given), the inhibition was 1%.
As for `Cc1nc(CNS(=O)(=O)c2cc(C)c(C)cc2C)cs1`, the inhibition was 1%.
In the case of `CCOC(=O)N1CCC(N2C(=O)c3ccccc3C2Nc2ccccc2C)CC1` (stereo not given) it was 4%; in that of `COc1ccc(-c2nc(CSCC(=O)NCc3ccc4c(c3)OCO4)c(C)o2)cc1OC`, 0%; in that of `COc1ccc(NCc2nnc(SCC(=O)Nc3cc(C)cc(C)c3)o2)cc1`, 0%.
With `CC(C)c1ccc(CNc2ccc(N3CCOCC3)cc2)cc1`, the inhibition is 2%.
Consider `C1CCC2=NCCCN2CC1`, for which the inhibition is 7%.
Take `CCOP(=O)(c1ccc(N(C)C)cc1)C(O)c1ccccc1OC` (stereo not given): the inhibition was 5%.
Turning to `c1ccc2nc(-c3nc4ccccc4[nH]3)ccc2c1`, the inhibition was 0%.
Consider `COc1ccc(-n2c(Cc3cccn3C)nnc2SCC(=O)Nc2cccc(Cl)c2)cc1`, for which the inhibition was 2%.
For the molecule `C=CCN1C(=O)C2(/C(=C(\O)c3ccc4c(c3)OCCO4)C(=O)C(=O)N2CCCOC)c2ccccc21` (stereo not given), the inhibition was 0%.

The values above are taken from PubChem BioAssay.
